Compounds with a hit are over-represented: about 1.5% of the library has one in this group of screens.
PI5P4K alpha inh: PI5P4K alpha (human) kinase inhibition. max response, %. PI5P4Kalpha enzyme, ADP-Glo luminescence, 60 min; active compounds read low. 330,000 tested, 1.2% active; active = max response of -50% or lower; inconclusive = between -30% and -50%; inactive = -30% or higher; also: value at the top dose of about 77 µM
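Controls without substrate or without enzyme flank wells where PI5P4Kalpha converts substrate using 5 microM ATP (final). Incubation lasts 60 minutes at room temperature; ADP formed is read by ADP-Glo luminescence.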
Tb PFK inh: T. brucei PFK enzyme inhibition; T. brucei PFK, ADP-Glo luminescence; 330,000 tested, 0.17% active; Potency, µM (top dose mostly 57.5 µM), actives largely listed as inhibitors; also: nearly all actives have a fitted effect of over 60% in size
Target sequence (O15648 whole entry, looked up): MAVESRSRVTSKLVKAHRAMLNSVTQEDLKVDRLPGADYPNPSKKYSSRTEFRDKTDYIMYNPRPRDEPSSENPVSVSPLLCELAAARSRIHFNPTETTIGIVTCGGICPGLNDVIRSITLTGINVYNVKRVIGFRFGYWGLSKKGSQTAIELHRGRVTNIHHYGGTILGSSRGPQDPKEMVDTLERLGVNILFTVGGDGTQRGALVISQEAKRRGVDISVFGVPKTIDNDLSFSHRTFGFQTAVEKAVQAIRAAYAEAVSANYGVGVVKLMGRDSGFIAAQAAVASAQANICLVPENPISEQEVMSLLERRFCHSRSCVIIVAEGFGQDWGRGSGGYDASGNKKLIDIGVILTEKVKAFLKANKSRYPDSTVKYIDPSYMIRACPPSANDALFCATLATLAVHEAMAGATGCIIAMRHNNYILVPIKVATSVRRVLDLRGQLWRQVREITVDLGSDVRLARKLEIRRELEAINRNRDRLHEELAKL
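Luminescent ADP detection (ADP-Glo, two-step: ATP depletion then ADP-to-ATP conversion for luciferase) reported PFK activity after 45 min room-temperature reaction of 1.25 nM enzyme with 0.5 mM F6P and 0.1 mM ATP at pH 8.0.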
PGK inhibitor: inhibitors of T. brucei phosphoglycerate kinase | P07378 | PGK/GAPDH coupled, Kinase-Glo luminescence, 60 min | Potency, µM (series often up to 57.5 µM), hits mostly inhibitors | 380,000 tested, 0.043% active | AID 602233; also: nearly all actives have a fitted effect of over 60% in size
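Luminescent ATP detection (Kinase-Glo Plus) follows a 60-minute room-temperature incubation, with wells lacking PGK as controls. Buffer: 100 mM TEA (pH 7.6), 5 mM MgCl2, 0.01% Tween-20. Coupling enzyme GAPDH (100 nM final) supplies unstable 1,3-BPG in-well.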
FEN1 inh: blocks human flap endonuclease 1. P39748. Recombinant FEN1 flap cleavage, fluorescence, 15 min. Potency, µM (titrated, usually from 114 µM), usual class: inhibitors. 390,000 tested, 0.35% active; also: nearly all actives have a fitted effect of over 65% in size
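Steps: FEN1 (10 nM) dispensed; compound added by pin tool; 15 min at room temperature; substrate added to 50 nM final; reads at 0 min and 15 min; data normalized and fitted (four-parameter Hill).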
TDP1 inh: blocks human tyrosyl-DNA phosphodiesterase 1; recombinant TDP1, AlphaScreen DNA substrate cleavage; Potency, µM (highest dose often 130 µM), usual class: inhibitors; 350,000 tested, 0.28% active; AID 485290; also: nearly all actives have a fitted effect of over 40% in size
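Recombinant E. coli-expressed Tdp1 (1 nM) preincubated with compound 15 min at RT, then 5'-biotin/3'-phosphotyrosine-FITC DNA substrate (15 nM) added for 5 min. AlphaScreen beads (10 ug/ml) added, 10 min RT; tyrosine-FITC cleavage read as signal loss.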
WRN inhibitor: WRN helicase (human) inhibition; 360,000 tested, 0.46% active; AID 651768; Potency, µM (doses to about 114 µM), hits mostly inhibitors; WRN helicase unwinding, fluorescent forked duplex, kinetic; Q14191; also: nearly all actives have a fitted effect of over 55% in size
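Primary qHTS, 1536-well format. 20 nM WRN + compound, 15 min RT; start with 100 nM forked fluorophore/quencher duplex, 2 mM ATP (final); kinetic read ex 525/em 598 nm.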
Numbers stand for hits; – = inactive; ? = inconclusive; · = no result given; ! = repeats disagree; [ ] = remark or other dose. Unless noted, calls follow the shape of the dose curve; as a rule, active = well fitted curve in the direction sought with a large enough effect; inconclusive = small, poorly fitted or top-dose-only effect, or another doubt; inactive = no such curve, though single readings can be large; an effect the other way counts as inactive or inconclusive.

SMILES	PI5P4K alpha inh	Tb PFK inh	PGK inhibitor	FEN1 inh	TDP1 inh	WRN inhibitor
Cn1c2ccccc2c2cc(/C=N/NC(=O)c3cc(O)cc(O)c3)ccc21	-74	–	?	40µM	·	?
c1ccc(-c2ccc(-c3csc4ncnc(Sc5nnnn5-c5ccccc5)c34)cc2)cc1	·	·	·	–	·	·
CCC(=O)NC1Cc2ccccc2C(c2ccccc2)C1 (centres undefined)	·	·	·	·	–	·
O=C(Cn1c(=O)oc2ccccc21)Nc1nc(-c2ccccc2)cs1	·	–	–	–	–	–
COc1cc2c(NC3CCN(C)CC3)nc(N3CCCN(C)CC3)nc2cc1OCCCN1CCCCC1	·	·	·	22µM	·	·
Cc1cccc(NC(=S)NC(=O)/C=C/c2ccco2)c1	-64.3	–	–	–	–	?
CCc1ccc(Nc2ccc3nonc3c2[N+](=O)[O-])cc1	–	·	–	–	·	–
CCC(=O)Nc1ccc(OCc2cc(C3Nc4ccccc4C(=O)N3Cc3ccccc3)ccc2OC)cc1 (centres undefined)	·	·	·	·	–	·
O=C(O)c1cccc(N2CCCC2)c1	–	–	–	–	–	–
Cc1ccccc1Nc1n[nH]c(=S)s1	?	·	–	·	·	–
COc1ccccc1NC(=O)Nc1ccc(Cl)c(S(=O)(=O)Nc2ccccc2OC)c1	–	–	–	–	–	–
CC(C)([CH2][Sn]([CH2]C(C)(C)c1ccccc1)([CH2]C(C)(C)c1ccccc1)[O][Sn]([CH2]C(C)(C)c1ccccc1)([CH2]C(C)(C)c1ccccc1)[CH2]C(C)(C)c1ccccc1)c1ccccc1	·	·	·	·	–	·
C=C(C)C(O)/C=C/C=C/c1ccccc1 (centres undefined)	·	·	·	·	–[21 µM]	·
COc1ccc(-c2cc(C(=O)Oc3ccc(Cl)cc3)c3ccccc3n2)cc1	·	·	–	–	–[12.3 µM]	·
O=c1[nH]c2c(-c3nc(-c4ccc(F)cc4)cs3)c(O)cn2c2ccc(Br)cc12	·	·	·	–	·	·
COc1cc(-c2nnc(COC(=O)c3ccc(C)o3)o2)cc(OC)c1OC	–	?	–	–	20µM	–
Oc1c(Br)cc(/C=N/NC(=S)NCc2ccco2)cc1Br	-74	–	–	–	–	–
Cc1ccc(S(=O)(=O)N(Cc2ccccc2)c2ccccc2C(=O)NCc2cccnc2)cc1	–	–	–	–	–	–
CCNC(=O)NC(=O)COC(=O)c1ccccc1SCC(=O)NC(=O)NCC	-62.9	–	–	–	–	?
CCC(=O)Nc1ccc(C(=O)Cn2ncc(Cl)c(Cl)c2=O)cc1	-56	–	–	–	–	–[11.6 µM]
Cc1cc(C)n(-c2nc(Nc3ccccc3)nc(-n3nc(C)cc3C)n2)n1	·	–	·	–	45µM	?
CN(C)c1ccc(C(=O)OCC(=O)Nc2ccc(S(N)(=O)=O)cc2)cc1	–	–	–	?	·	45µM
CCCC[n+]1c(/C=C/c2ccc(N(C)C)cc2)sc2ccccc21	·	·	·	50µM	·	·
Cc1ccc(C(=O)OC(C)C(=O)c2cc(C)c(C)cc2C)o1 (centres undefined)	–	?	–	–	56µM	–
N#CN1CCC(NC(=O)c2ccc(C(F)(F)F)cc2)CC1	·	·	·	·	–	·
SMILES	PI5P4K alpha inh	Tb PFK inh	PGK inhibitor	FEN1 inh	TDP1 inh	WRN inhibitor
N#CCSc1nnc(SCC#N)s1	-75	–	–	–	·	?
O=C(Nc1cc(C(F)(F)F)ccc1Cl)[C@H](O)CCc1ccccc1	·	·	·	·	–	·
Cc1ccc(-c2nc3ccccn3c2Nc2ccccc2C)o1	·	·	·	–	–	·
O=C1C2CC3N1CCC31c3ccccc3-n3c1c2ccc3=O (centres undefined)	–	·	–	–	·	–
O=C1CSC(=S)N1N=Cc1ccc2c(c1)OCO2	-51	·	–	–	·	?
CCc1nc2oc3ccccc3c(=O)c2c(=O)n1-c1ccccc1	·	–	–	–	–	–
c1ccc2nc(-c3cc4ccccc4s3)ccc2c1	·	·	·	–	·	·
